Laboratory results published in PubChem BioAssay AID485364 (National Center for Advancing Translational Sciences (NCATS), 2010).
Among all 360,000 compounds or so, about 11,000 (3.1%) were called active. Inconclusive results (about 4%) are left out. Calls follow the shape of the dose curve; as a rule, active = well fitted inhibition curve with a large enough effect; inconclusive = small, poorly fitted or top-dose-only effect; inactive = no such curve, though single readings can be large or run the other way. The entries come from a sample that favours actives as a whole. Entries that show only a call come without a potency.

These molecules were tested against Schistosoma mansoni thioredoxin glutathione reductase (TGR) (UniProt Q962Y6) (assay: qHTS Assay for the Inhibitors of Schistosoma Mansoni Peroxiredoxins). Conditions: purified TGR, DTNB reduction, TNB absorbance 405 nm; series mostly up to 114 µM.
Outline: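 First, TGR (20 nM dispensed) and NADPH were mixed with compound. Second, a 15 min room-temperature incubation followed. Third, further NADPH and then DTNB were added to start the reaction. Finally, TNB absorbance was monitored kinetically.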
Also: nearly all actives have a fitted effect of over 60% in size.
Potency is read from the fitted curve at half-maximal effect.

| SMILES | Potency |
| --- | --- |
| O=C(CSc1nc2c(c(=O)[nH]1)CN(Cc1ccc(F)cc1)CC2)Nc1ccccc1Cl | inactive |
| O=C1CC(c2nnc(Cc3ccc(Cl)cc3)o2)CN1c1ccccc1 (stereo unspecified) | inactive |
| CC(C)CNc1ncnc2c1nnn2C | inactive |
| Cc1ccc2c(c1)N(C(=O)CCC(=O)NCc1ccccc1F)CC(C)O2 (stereo unspecified) | inactive |
| COc1ccc(-c2nn(CC(=O)NC3CCCC3)c3c2cnc2ccc(F)cc23)cc1 | inactive |
| O=S(=O)(c1ccc(Br)cc1)c1nnn2c1nc(N1CCOCC1)c1sccc12 | inactive |
| CC1C(=O)Nc2ccc(S(=O)(=O)N3CCN(c4ccccc4F)CC3)cc2NC1=O (stereo unspecified) | inactive |
| CCOc1ccc(-c2cc(C)n3nc(C(=O)Nc4ccc(C)c(C)c4)cc3n2)cc1 | inactive |
| O=C(CSc1nnc(-c2ccccc2F)o1)Nc1cccc(C(F)(F)F)c1 | inactive |
| O=C(CCn1c(=O)c2sccc2n(Cc2ccc(F)cc2)c1=O)NCc1ccc2c(c1)OCO2 | inactive |
| COCc1cc(C(C)=O)ccc1OC | inactive |
| COc1ccc(CCNC(=O)c2cn(C)c3ccc(S(=O)(=O)N(C)C4CCCCC4)cc3c2=O)cc1OC | inactive |
| Cc1ccc(NC(=O)C(=O)NCC(c2cccnc2)N2CCOCC2)cc1 (stereo unspecified) | inactive |
| N#Cc1nc(/C=C/c2ccc(F)cc2)oc1NCc1ccc(F)cc1 | inactive |
| Cc1ccc(Cl)cc1N1CCN(S(=O)(=O)c2cc3[nH]c(=O)c(=O)[nH]c3cc2C)CC1 | inactive |
| COc1ccc(CC(=O)Nc2ccc(-c3nc4ccccc4s3)c(C)c2)cc1 | inactive |
| O=C(CCS(=O)(=O)c1ccccc1)N(Cc1cccnc1)c1nc2c(F)cccc2s1 | 0.562 µM (active) |
| Cc1ccc(C)c(N2C(=O)N(Cc3c(F)cccc3Cl)c3ccccc3S2(=O)=O)c1 | inactive |
| C/C(=N\NC(=O)c1cc(-c2ccc(O)cc2)nc2ccccc12)c1cccnc1 | inactive |
| Cc1cccc(C(=O)NC(=S)N(C)C2CCCCC2)c1 | inactive |
| Cc1nc2ccccn2c(=O)c1NC(=O)c1cccs1 | inactive |
| O=C(NCc1ccco1)C(=O)c1cn(CC(=O)N2CCCCCC2)c2ccccc12 | 31.6 µM (active) |

| SMILES | Potency |
| --- | --- |
| CCOc1cc(NC(=O)Nc2ccccc2)c(OCC)cc1NC(=O)CC | inactive |
| COc1cc(NC(=O)c2cc3ccc4cccnc4c3[nH]2)cc(OC)c1OC | inactive |
| CCn1c(SC)nc(O)c(C(c2ccc(OC)c(O)c2)c2c(O)nc(SC)n(CC)c2=O)c1=O | 3.98 µM (active) |
| Cc1cccn2c(=O)c3cc(C#N)c(=O)n(CCCN4CCOCC4)c3nc12 | 25.1 µM (active) |
| CCc1ccc(CNCc2c(C(=O)O)n(Cc3ccc(F)cc3Cl)c3cc(OC)ccc23)cc1 | inactive |
| O=C(COC(=O)CCC(=O)c1cccs1)NCc1ccco1 | 25.1 µM (active) |
| CC1CCCN(C(=O)c2cc(-c3ccco3)nc3ccccc23)C1 (stereo unspecified) | 31.6 µM (active) |
| COc1ccc(CN2C(=O)C(C)S/C2=N/N=C/c2ccco2)cc1 (stereo unspecified) | inactive |
| CC(/C=N/NC(=O)c1cc(-c2ccc3ccccc3c2)n[nH]1)=C\c1ccco1 | inactive |
| N#C/C(=C\c1ccccc1F)c1nc2ccccc2c(=O)[nH]1 | inactive |
| CC(C)CCN1CCN(Cc2ccc(C(F)(F)F)cc2)CC1CCO (stereo unspecified) | inactive |
| CCOc1ccccc1C(=O)Nc1ccc2c(c1)N(C)C(=O)c1ccccc1S2 | inactive |
| CNC(=O)NC(=O)CSc1nnc(-c2ccc(F)cc2)n1CC1CCCO1 (stereo unspecified) | inactive |
| COc1ccc(CCNC(=O)C(=O)NCc2ccccc2C)cc1OC | inactive |
| CCOc1ccc(C(=O)/C=C/c2cn(CC(O)CN3CCCCCC3)c3ccccc23)cc1 (stereo unspecified) | inactive |
| Cc1[nH]c(=O)c(C(=O)/C=C/c2ccccc2)c2c1CCCC2 | 35.5 µM (active) |
| Cc1ccccc1C(=O)Nc1cc(C)c(O)c(-c2nc3ccccc3o2)c1 | inactive |
| C=CCn1c(SCC(=O)/C(C#N)=C(\C)N)nc2sc(C)c(C)c2c1=O | inactive |
| CCOC(=O)c1sc(NC(=O)/C=C/c2ccc(C(C)C)cc2)c(C(=O)OCC)c1C | inactive |
| CCOc1ccc(N(C)S(=O)(=O)c2cc(-c3cnc(C)o3)ccc2OC)cc1 | inactive |
| CC(=O)N1CCCc2cc(S(=O)(=O)N3CCC(C(=O)NCc4ccc(F)cc4)CC3)ccc21 | inactive |
| Cc1ccc(-c2cc(C(=O)N/N=C/C=C/c3ccco3)c3ccccc3n2)cc1C | 39.8 µM (active) |

| SMILES | Potency |
| --- | --- |
| CCOc1ccccc1C(=O)NC1(C(F)(F)F)C(=O)Nc2c1c(=O)[nH]c(=O)n2-c1ccc(F)cc1 (stereo unspecified) | inactive |
| O=C(COc1ccc(Cl)cc1)Nc1ccc2c(c1)OCO2 | inactive |
| CCCCN(CC(=O)Nc1cccc(S(=O)(=O)N2CCCC2)c1)Cc1nc2ccccc2c(=O)[nH]1 | 22.4 µM (active) |
| CC(C)NC(=O)c1nn(-c2ccccc2F)nc1CO | inactive |
| COc1ccc(Cc2nc3ccc(C(=O)NCc4ccccc4Cl)cc3o2)cc1 | inactive |
| CCOc1cc(NS(=O)(=O)c2ccc(OC)cc2)c(OCC)cc1NC(C)=O | inactive |
| Cc1ccc(NC(=O)O/N=C/c2cccc([N+](=O)[O-])c2)cc1 | inactive |
| CC(CCc1ccccc1)NC(=O)c1cnc(Cl)c(Cl)c1 (stereo unspecified) | inactive |
| CC(=O)Nc1ccc(S(=O)(=O)NC2(C(F)(F)F)C(=O)NC(C)=C2C#N)cc1 (stereo unspecified) | 39.8 µM (active) |
| CC(C)c1ccc2oc(-c3cc(NC(=O)c4cccs4)ccc3Cl)nc2c1 | inactive |
| O=C(CCN1C(=O)c2ccccc2C1=O)Nc1cccc(F)c1 | inactive |
| Cc1cccc2cc(CN(Cc3cccs3)C(=S)NCc3ccco3)c(=O)[nH]c12 | inactive |
| COCCN1C(=O)C(=O)/C(=C(/O)c2ccc(S(=O)(=O)N3CCOCC3)cc2)C1c1ccc(OC)c(OC)c1 (stereo unspecified) | inactive |
| Cc1cc2c(cc3c(SCc4cccc(Cl)c4)nnc(C)n32)o1 | inactive |
| O=S(=O)(NC1CC1)c1ccc(F)c(F)c1 | inactive |
| CCOC(=O)c1c(-c2ccccc2)oc2ccc(OCC(=O)NN)cc12 | inactive |
| Cc1ccc(NC(=O)C2CCN(S(=O)(=O)c3cc(-c4noc(C)n4)ccc3C)CC2)c(C)c1 | inactive |
| Cc1ccc(Cn2c(CNC(=O)Cc3cccc(C)c3)nc3cccnc32)cc1 | inactive |
| Cc1cc2nc(-c3ccc(NC(=O)c4cc5ccccc5o4)cc3)oc2cc1C | inactive |
| O=C1C(=O)N(CCN2CCOCC2)C(c2cccc(Cl)c2)/C1=C(/O)c1ccc2c(c1)OCO2 (stereo unspecified) | 50.1 µM (active) |
| NS(=O)(=O)c1ccc(-c2ccc(/C=C3\SC(=O)NC3=O)o2)cc1 | inactive |
| Cc1[nH]c2ccccc2c1C(=O)CN1CCCC(C)C1 (stereo unspecified) | 25.1 µM (active) |

| SMILES | Potency |
| --- | --- |
| Cc1oc(-c2ccccc2F)nc1CS(=O)CC(=O)NCCN1CCCCC1C (stereo unspecified) | inactive |
| CC1(C)CC(=O)C/C(=N\NC(=O)c2cccs2)C1 | inactive |
| CC1=C(C)CC(C(=O)NC(C)CCc2ccccc2)C(C(=O)O)C1 (stereo unspecified) | inactive |
| O=C(c1ccc2c(c1)N(Cc1ccc(Cl)cc1)C(=O)c1ccccc1S2(=O)=O)N1CCCCC1 | inactive |
| Cc1ccc2nc(N3CCN(c4cccc(Cl)c4)CC3)c3nnnn3c2c1 | inactive |
| Cc1ccc(S(=O)(=O)N2CCC(C(=O)N[C@@H](C)C(=O)NCc3ccco3)CC2)cc1 | inactive |
| COC(=O)CCNc1ccc2c(c1)OCCO2 | inactive |
| O=C1C(Cl)=C(N2CCOCC2)C(=O)N1c1ccccc1 | inactive |
| COc1ccc(/C=C(\C#N)c2c[nH]c3ccccc23)cc1 | 14.1 µM (active) |
| O=C(CNc1ccc(F)cc1F)NC(=O)NCc1ccco1 | 28.2 µM (active) |
| CCOc1ccc(CNC(=O)c2ccc(CS(=O)c3ccccc3)o2)cc1 (stereo unspecified) | inactive |
| CCN(CC)c1ccc(NC(=O)CN2C(=O)c3cccnc3Oc3ccc(Cl)cc32)c(C)c1 | inactive |
| COC(=O)c1sccc1NC(=O)CCC1CCCC1 | inactive |
| Cc1nnc(N2CCCC(C(=O)NCCN(C)C)C2)c2nn(-c3ccccc3)c(C)c12 (stereo unspecified) | inactive |
| COc1ccc(-n2nnnc2SCC(=O)NCc2cccs2)cc1 | inactive |
| CN(C)CCCn1c(-c2ccc(Cl)cc2)csc1=Nc1ccccc1 | inactive |
| Cc1nc(-c2ccc(Cl)cc2)sc1C1(C)CC(c2ccccc2F)=NO1 (stereo unspecified) | inactive |
| O=C1CCCC(O)=C1N=Nc1ccc(S(=O)(=O)N2CCOCC2)cc1 | 44.7 µM (active) |
| COc1ccc(CCN2C(=O)CC(N3CCC(C(N)=O)CC3)C2=O)cc1OC (stereo unspecified) | 3.16 µM (active) |
| O=C(c1ccccc1F)N1CCC(c2nc3c(nnn3Cc3cccc(F)c3)c(=O)[nH]2)CC1 | inactive |
